Experimental data as given in PubChem BioAssay (NCI).
Compounds without any hit were thinned out: in the full panel of roughly 79,000, 15% have a hit. Calls of active or inactive are those of the source. No stated cut-off is given here; in the data, active means growth inhibition above about 70%; inactive means the rest.

Test: NCI Yeast Anticancer Drug Screen. Data for the wt2 strain (AID 169);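 further: 0% = growth of vehicle-treated yeast cultures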
Conditions: S. cerevisiae wt2 strain growth inhibition, hits give high values
Description: Growth inhibition of yeast strains with defined genetic alterations is measured as a screen for potential anti-cancer activity. Selected strains with alterations in DNA damage repair or cell cycle control were exposed to compounds and growth inhibition was measured relative to vehicle treated controls. The strain used in this assay is wt2

Measured: growth inhibition

CCCCCCCCCCCCCCCCP(=O)(O)OP(=O)(O)OCC1OC(n2ccc(N)nc2=O)C(O)C1O (stereo not given)
inactive: at 1.2 µM 1% | at 3.7 µM 0% | at 11.0 µM 1% | at 33.0 µM 1% | at 100.0 µM 1%

C/C(=N\O)c1ccc2ccc3ccccc3c2c1
inactive: at 1.2 µM -1% | at 3.7 µM -1% | at 11.0 µM 0% | at 33.0 µM 35%
active: at 100.0 µM 92%

O=C1c2ccccc2C(=O)C(Cl)C1Cl (stereo not given)
active: at 11.0 µM 82% | at 33.0 µM 99% | at 100.0 µM 99%
inactive: at 1.2 µM 9% | at 3.7 µM 24%

CC(C)(C)c1cc([N+](=O)[O-])cc([N+](=O)[O-])c1O
inactive: at 1.2 µM -35% | at 3.7 µM -29% | at 11.0 µM -11% | at 33.0 µM 23% | at 100.0 µM 47%

O=C(NNC(=O)OCC(Cl)(Cl)Cl)OCC(Cl)(Cl)Cl
active: at 33.0 µM 89% | at 100.0 µM 96%
inactive: at 1.2 µM -2% | at 3.7 µM -4% | at 11.0 µM 29%

CNC(=O)ON(C(C)=O)C(=O)NC
inactive: at 1.2 µM -24% | at 3.7 µM -20% | at 11.0 µM -22% | at 33.0 µM -42% | at 100.0 µM -10%

CCN(CCCl)c1cc(CN(C)C)cc(NC(=O)c2ccc(C(=O)Nc3cc(CN(C)C)cc(N(CC)CCCl)c3)cc2)c1
inactive: at 1.2 µM -12% | at 3.7 µM -19% | at 11.0 µM -16% | at 33.0 µM 3%
active: at 100.0 µM 89%

COC1C(O)C(C)OC(OC2C(Oc3cccc4c(O)c5c(=O)oc6ccc(C)c7c(=O)oc(c34)c5c67)OC(C)C(O)C2O)C1O (stereo not given)
inactive: at 1.2 µM 0% | at 3.7 µM 3% | at 11.0 µM 12% | at 33.0 µM 22% | at 100.0 µM 20%
